Test results reported in PubChem BioAssay (EPA / NIEHS).
Inconclusive results are not listed. The source made the active and inactive calls. The calls were made as follows, unless noted: active = hit-call score of the fitted dose curve at least 0.9, where 1 is the maximum; inconclusive = response in the unintended direction; inactive = score below 0.9.

Key:
[1] = ATG_TCF_b_cat_CIS: Attagene CIS-FACTORIAL HepG2 Assay for human T-Cell-Factor with beta-catenin (TCF/b-cat) (AID 2282965; active = hit-call score of the fitted dose curve at least 0.9, where 1 is the maximum; inactive = score below 0.9); conditions: HepG2 TCF/beta-catenin cis-reporter transcription, actives raise or lower the signal
In short: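 In this cis-format system, transfected HepG2 cells report endogenous transcription factor activity. Readout after 24 h exposure is reporter transcript abundance from RT-PCR and capillary electrophoresis, analysed for gain or loss of signal versus DMSO.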

[2] = ATG_TAL_CIS: Attagene CIS-FACTORIAL HepG2 Assay for human TAL Basal Promoter (AID 2282966; active = hit-call score of the fitted dose curve at least 0.9, where 1 is the maximum; inactive = score below 0.9;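 also: background control endpoint measuring basal TAL promoter reporter mRNA not a specific factor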); conditions: HepG2 Attagene cis-factorial TAL promoter reporter; actives raise or lower the signal
In short: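 In this cell-based multiplex, HepG2 liver cells bearing cis-promoter reporter constructs are dosed for 24 hours. Total RNA is reverse-transcribed and amplified, labelled fragments are sized by capillary electrophoresis, and signal changes are fitted bidirectionally versus DMSO.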

[3] = ATG_TGFb_CIS: Attagene CIS-FACTORIAL HepG2 Assay for human Transforming Growth Factor (TGF) (AID 2282967; active = hit-call score of the fitted dose curve at least 0.9, where 1 is the maximum; inactive = score below 0.9); conditions: HepG2 Attagene CIS TGFb reporter, mRNA transcription; actives raise or lower the signal
In short: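 HepG2 cells transiently transfected with cis-promoter-driven multiple reporter units measure endogenous TF activity; reporter mRNA quantified at 24 h by RT-PCR, FAM labeling, HpaI digestion and capillary electrophoresis. Bidirectional fit vs DMSO.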

[4] = ATG_VDRE_CIS: Attagene CIS-FACTORIAL HepG2 Assay for human Vitamin D Receptor Element (VDRE) (AID 2282968; active = hit-call score of the fitted dose curve at least 0.9, where 1 is the maximum; inactive = score below 0.9); conditions: HepG2 VDRE cis-reporter transcription, actives raise or lower the signal
In short: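 HepG2 cells transiently transfected with cis-element reporter units, dosed 24 h; reporter mRNA measured by RT-PCR, 6-FAM labeling, HpaI digestion and capillary electrophoresis. Activity fitted bidirectionally against DMSO baseline.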

[5] = biological target: Nuclear receptor subfamily 1 group I member 3 (Homo sapiens) (UniProt Q14994); test: ATG_CAR_TRANS: Attagene TRANS-FACTORIAL HepG2 Assay for human Constitutive Androstane Receptor (CAR) (AID 2282969); conditions: HepG2 Attagene TRANS-FACTORIAL CAR reporter;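 also: activators raise reporter mRNA above DMSO so AC50 marks induction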
Nuclear receptor subfamily 1 group I member 3 (Homo sapiens), sequence (Q14994 whole entry, looked up, the tested form may be a part): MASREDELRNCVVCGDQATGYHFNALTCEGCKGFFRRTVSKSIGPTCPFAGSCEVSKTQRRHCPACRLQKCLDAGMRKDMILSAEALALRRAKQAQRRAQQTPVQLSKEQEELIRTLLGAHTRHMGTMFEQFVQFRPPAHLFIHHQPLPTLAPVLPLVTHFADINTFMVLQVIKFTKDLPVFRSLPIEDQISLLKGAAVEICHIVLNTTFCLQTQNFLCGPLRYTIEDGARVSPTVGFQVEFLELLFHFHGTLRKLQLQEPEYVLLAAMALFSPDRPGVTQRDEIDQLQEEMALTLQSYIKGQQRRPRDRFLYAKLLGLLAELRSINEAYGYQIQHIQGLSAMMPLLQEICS
In short: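 HepG2 cells transiently transfected with multiplexed GAL4-UAS reporter units expressing chimeric NR-Gal4 proteins; compound exposure 24 h. Reporter mRNA measured by RT-PCR, 6-FAM labelling, HpaI digestion and capillary electrophoresis; gain-of-signal fitted against DMSO baseline.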

[6] = biological target: Estrogen receptor (Homo sapiens) (UniProt P03372); test: ATG_ERa_TRANS: Attagene TRANS-FACTORIAL HepG2 Assay for human Estrogen Receptor alpha (ERa) (AID 2282970); conditions: HepG2 Attagene TRANS ERa GAL4 reporter, mRNA
Estrogen receptor (Homo sapiens), sequence (P03372 whole entry, looked up, the tested form may be a part): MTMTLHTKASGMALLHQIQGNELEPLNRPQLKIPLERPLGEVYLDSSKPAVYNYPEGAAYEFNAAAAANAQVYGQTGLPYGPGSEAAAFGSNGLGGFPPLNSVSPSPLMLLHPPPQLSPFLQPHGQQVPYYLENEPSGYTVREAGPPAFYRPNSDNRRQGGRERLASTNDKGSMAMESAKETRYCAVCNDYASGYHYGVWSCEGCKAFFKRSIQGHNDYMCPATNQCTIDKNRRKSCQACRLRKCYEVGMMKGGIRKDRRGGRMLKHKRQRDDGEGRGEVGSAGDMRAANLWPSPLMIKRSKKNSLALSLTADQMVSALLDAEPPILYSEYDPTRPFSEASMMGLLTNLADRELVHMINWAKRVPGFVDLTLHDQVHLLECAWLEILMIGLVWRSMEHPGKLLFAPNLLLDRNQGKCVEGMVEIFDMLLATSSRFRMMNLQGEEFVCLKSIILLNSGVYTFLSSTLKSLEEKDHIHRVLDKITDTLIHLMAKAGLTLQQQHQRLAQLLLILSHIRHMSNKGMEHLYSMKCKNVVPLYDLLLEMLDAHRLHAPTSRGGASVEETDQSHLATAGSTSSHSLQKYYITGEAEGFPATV
In short: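 After 24 h of compound treatment, RNA from HepG2 cells bearing transfected GAL4-UAS reporter constructs is converted to cDNA, amplified and fluorescently labelled. Capillary electrophoresis resolves the ERa-linked reporter; DMSO serves as negative control.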

[7] = biological target: Steroid hormone receptor ERR1 (Homo sapiens) (UniProt P11474); test: ATG_ERRa_TRANS: Attagene TRANS-FACTORIAL HepG2 Assay for human Estrogen-Related Receptor alpha (ERRa) (AID 2282971); conditions: HepG2 Attagene TRANS reporter, ERRa transactivation
Steroid hormone receptor ERR1 (Homo sapiens), sequence (P11474 whole entry, looked up, the tested form may be a part): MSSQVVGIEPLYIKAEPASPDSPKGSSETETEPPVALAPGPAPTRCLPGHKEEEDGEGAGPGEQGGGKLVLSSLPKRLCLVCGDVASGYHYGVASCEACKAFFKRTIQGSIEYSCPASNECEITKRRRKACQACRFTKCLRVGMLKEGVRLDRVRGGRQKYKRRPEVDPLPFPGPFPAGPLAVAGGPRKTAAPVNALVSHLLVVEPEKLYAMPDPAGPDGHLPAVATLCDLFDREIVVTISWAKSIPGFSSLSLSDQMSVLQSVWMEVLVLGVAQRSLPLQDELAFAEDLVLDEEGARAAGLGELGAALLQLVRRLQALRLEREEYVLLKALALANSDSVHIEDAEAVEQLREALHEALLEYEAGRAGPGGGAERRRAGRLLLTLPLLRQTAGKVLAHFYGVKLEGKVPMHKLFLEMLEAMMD
In short: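 Transfected HepG2, 24 h dosing, ERRa-Gal4 chimera driving GAL4-UAS reporter. Readout: reporter mRNA via RT-PCR plus capillary electrophoresis (fluorescence). Positive direction vs DMSO control.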

[8] = biological target: X-box-binding protein 1 (Homo sapiens) (UniProt P17861); test: ATG_Xbp1_CIS: Attagene CIS-FACTORIAL HepG2 Assay for human X-box Binding Protein 1 (XBP1) (AID 2282972; active = hit-call score of the fitted dose curve at least 0.9, where 1 is the maximum; inactive = score below 0.9); conditions: HepG2 XBP1 cis-element reporter, Attagene multiplex; actives raise or lower the signal
X-box-binding protein 1 (Homo sapiens), sequence (P17861 whole entry, looked up): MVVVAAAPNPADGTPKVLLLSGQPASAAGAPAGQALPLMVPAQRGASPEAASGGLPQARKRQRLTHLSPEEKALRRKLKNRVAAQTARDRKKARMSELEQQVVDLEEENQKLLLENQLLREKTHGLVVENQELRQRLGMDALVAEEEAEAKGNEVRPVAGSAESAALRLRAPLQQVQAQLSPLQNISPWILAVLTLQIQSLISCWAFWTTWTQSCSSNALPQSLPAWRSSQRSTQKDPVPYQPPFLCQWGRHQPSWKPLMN
In short: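 HepG2 cells transiently transfected with cis-regulated multiple reporter transcription units; endogenous transcription factor activity measured 24 hours after chemical dosing. Reporter mRNA quantified by RT-PCR, 6-FAM primer extension, HpaI digestion and capillary electrophoresis; bidirectional fitting versus DMSO.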

[9] = biological target: Glucocorticoid receptor (Homo sapiens) (UniProt P04150); test: ATG_GR_TRANS: Attagene TRANS-FACTORIAL HepG2 Assay for human Glucocorticoid Receptor (GR) (AID 2282978); conditions: HepG2 Attagene TRANS GR reporter, mRNA transcription;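 also: activators score as hits since higher reporter transcript over DMSO is fitted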
Glucocorticoid receptor (Homo sapiens), sequence (P04150 whole entry, looked up): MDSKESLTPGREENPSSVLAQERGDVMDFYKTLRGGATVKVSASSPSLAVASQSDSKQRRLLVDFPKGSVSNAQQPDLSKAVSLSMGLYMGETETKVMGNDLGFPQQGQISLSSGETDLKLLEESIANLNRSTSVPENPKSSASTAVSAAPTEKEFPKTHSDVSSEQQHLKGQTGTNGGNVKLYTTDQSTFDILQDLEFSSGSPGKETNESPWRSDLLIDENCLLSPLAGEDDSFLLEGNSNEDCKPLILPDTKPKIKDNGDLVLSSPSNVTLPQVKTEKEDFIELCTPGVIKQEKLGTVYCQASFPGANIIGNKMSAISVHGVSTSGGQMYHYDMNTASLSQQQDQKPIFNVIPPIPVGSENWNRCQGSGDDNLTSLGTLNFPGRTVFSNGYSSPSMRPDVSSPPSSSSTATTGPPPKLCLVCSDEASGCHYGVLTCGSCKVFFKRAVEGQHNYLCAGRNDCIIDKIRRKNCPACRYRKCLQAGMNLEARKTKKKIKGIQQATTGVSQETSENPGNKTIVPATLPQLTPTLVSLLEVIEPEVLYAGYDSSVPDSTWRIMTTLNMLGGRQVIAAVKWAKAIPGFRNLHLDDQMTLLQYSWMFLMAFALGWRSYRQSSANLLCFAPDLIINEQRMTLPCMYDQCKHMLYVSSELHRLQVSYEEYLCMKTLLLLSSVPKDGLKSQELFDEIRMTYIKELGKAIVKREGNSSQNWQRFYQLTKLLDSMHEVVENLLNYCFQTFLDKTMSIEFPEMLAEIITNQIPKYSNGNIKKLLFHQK
In short: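 After 24 h incubation with test chemical, transfected HepG2 cells were lysed for RNA; reporter cDNA was amplified, FAM-labelled, HpaI-digested and sized on a capillary analyser. Signal gain relative to DMSO was scored.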

[10] = ATG_M_06_TRANS: Attagene TRANS-FACTORIAL HepG2 Assay for M06 Transcription Factor (Internal Marker) (AID 2282983); conditions: HepG2 Attagene TRANS M06 internal marker reporter;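 also: reporter transcript level by RT-PCR then capillary electrophoresis fluorescence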
In short: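 After a 24 h chemical treatment of transfected HepG2, RNA underwent DNase I treatment, reverse transcription and reporter-specific PCR; labelled, HpaI-digested products were sized by capillary electrophoresis. Signal increase relative to DMSO defined activity.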

[11] = ATG_M_32_TRANS: Attagene TRANS-FACTORIAL HepG2 Assay for M32 Transcription Factor (Internal Marker) (AID 2282984); conditions: HepG2 Attagene TRANS M32 internal marker reporter;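 also: transcript level of a background control reporter unit measured by RT-PCR and capillary electrophoresis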
In short: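 HepG2 cells transiently transfected with multiple GAL4-UAS reporter transcription units, dosed for 24 hours; reporter mRNA quantified by RT-PCR, 6-FAM primer extension, HpaI digestion and capillary electrophoresis. Gain-of-signal fitted versus DMSO baseline; internal background-control marker.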

[12] = biological target: Androgen receptor (Homo sapiens) (UniProt P10275); test: ATG_AR_TRANS: Attagene TRANS-FACTORIAL HepG2 Assay for human Androgen Receptor (AR) (AID 2282973); conditions: HepG2 Attagene TRANS-FACTORIAL AR reporter transcription
Androgen receptor (Homo sapiens), sequence (P10275 whole entry, looked up, the tested form may be a part): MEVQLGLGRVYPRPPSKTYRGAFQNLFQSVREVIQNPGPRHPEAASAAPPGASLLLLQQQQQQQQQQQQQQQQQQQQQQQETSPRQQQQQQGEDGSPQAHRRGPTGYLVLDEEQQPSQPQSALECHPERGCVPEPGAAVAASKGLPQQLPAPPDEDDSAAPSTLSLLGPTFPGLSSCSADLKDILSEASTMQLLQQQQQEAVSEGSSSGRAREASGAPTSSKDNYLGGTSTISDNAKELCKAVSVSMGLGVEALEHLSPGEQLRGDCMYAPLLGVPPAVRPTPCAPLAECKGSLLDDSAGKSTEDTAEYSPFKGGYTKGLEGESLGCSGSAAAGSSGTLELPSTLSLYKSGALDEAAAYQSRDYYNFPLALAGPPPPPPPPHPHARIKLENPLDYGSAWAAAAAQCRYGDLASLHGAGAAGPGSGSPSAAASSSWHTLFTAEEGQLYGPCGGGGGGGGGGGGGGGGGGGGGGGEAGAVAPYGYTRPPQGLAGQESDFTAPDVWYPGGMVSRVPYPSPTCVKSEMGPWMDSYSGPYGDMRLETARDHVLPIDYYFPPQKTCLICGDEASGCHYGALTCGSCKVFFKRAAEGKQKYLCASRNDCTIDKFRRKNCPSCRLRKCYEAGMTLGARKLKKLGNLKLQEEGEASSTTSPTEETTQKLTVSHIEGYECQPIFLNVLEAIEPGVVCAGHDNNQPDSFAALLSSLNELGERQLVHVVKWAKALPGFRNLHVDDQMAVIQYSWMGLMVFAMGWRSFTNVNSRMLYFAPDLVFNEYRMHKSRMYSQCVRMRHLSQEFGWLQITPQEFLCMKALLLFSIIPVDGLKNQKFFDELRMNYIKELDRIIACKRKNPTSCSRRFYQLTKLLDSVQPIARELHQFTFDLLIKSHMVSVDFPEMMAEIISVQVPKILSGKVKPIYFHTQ
In short: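 Readout is reporter transcript abundance, quantified by fluorescent RT-PCR products separated on capillary electrophoresis. Human HepG2 liver cells carried transiently transfected NR-Gal4 chimera plus GAL4-UAS reporter constructs and were dosed for 24 h; activity scored upward versus DMSO.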

[13] = ATG_M_19_TRANS: Attagene TRANS-FACTORIAL HepG2 Assay for M19 Transcription Factor (Internal Marker) (AID 2282974); conditions: HepG2 Attagene TRANS-FACTORIAL M19 internal marker reporter
In short: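 Transfected HepG2 (GAL4-UAS MRTUs), 24 h compound, TriZol RNA, DNase-treated RT, reporter PCR, FAM label, HpaI digest, CE fluorescence; gain vs DMSO.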

[14] = ATG_GAL4_TRANS: Attagene TRANS-FACTORIAL HepG2 Assay for GAL4 (Internal Marker) (AID 2282976); conditions: HepG2 Attagene TRANS GAL4 internal marker reporter
In short: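 RT-PCR/capillary electrophoresis readout of reporter mRNA. HepG2, transient MRTU transfection (GAL4-UAS reporters), 24 h compound exposure. Background-control endpoint, positive direction vs DMSO baseline.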

[15] = biological target: Bile acid receptor (Homo sapiens) (UniProt Q96RI1); test: ATG_FXR_TRANS: Attagene TRANS-FACTORIAL HepG2 Assay for Farnesoid X Receptor (FXR) (AID 2282979); conditions: HepG2 Attagene TRANS FXR-GAL4 reporter transcription;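 also: hits raise reporter mRNA above DMSO so AC50 marks FXR activation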
Bile acid receptor (Homo sapiens), sequence (Q96RI1 whole entry, looked up, the tested form may be a part): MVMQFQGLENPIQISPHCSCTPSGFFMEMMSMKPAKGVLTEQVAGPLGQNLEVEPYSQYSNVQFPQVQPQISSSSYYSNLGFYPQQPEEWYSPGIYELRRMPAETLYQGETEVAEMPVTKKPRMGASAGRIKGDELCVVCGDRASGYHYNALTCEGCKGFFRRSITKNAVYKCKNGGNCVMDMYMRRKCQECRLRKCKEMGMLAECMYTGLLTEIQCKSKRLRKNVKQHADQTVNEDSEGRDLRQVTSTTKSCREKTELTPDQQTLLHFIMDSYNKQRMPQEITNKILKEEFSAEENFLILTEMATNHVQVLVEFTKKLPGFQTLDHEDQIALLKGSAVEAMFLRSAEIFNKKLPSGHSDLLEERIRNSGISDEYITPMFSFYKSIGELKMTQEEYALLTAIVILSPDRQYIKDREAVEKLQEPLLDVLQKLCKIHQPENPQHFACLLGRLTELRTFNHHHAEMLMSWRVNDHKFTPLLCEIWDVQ
In short: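 Read-out: fluorescent reporter transcripts quantified by capillary electrophoresis after RT-PCR of total RNA. Source cells were HepG2 transiently carrying chimeric NR-GAL4 plus GAL4-UAS reporter units, dosed 24 h. Activity fitted upward relative to DMSO baseline.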

[16] = biological target: Oxysterols receptor LXR-beta (Homo sapiens) (UniProt P55055); test: ATG_LXRb_TRANS: Attagene TRANS-FACTORIAL HepG2 Assay for human Liver X Receptor beta (LXRb) (AID 2282981); conditions: HepG2 Attagene TRANS GAL4-LXRb reporter, mRNA
In short: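 HepG2 cells transiently transfected with multiple reporter transcription units carrying chimeric NR-Gal4 proteins acting on GAL4-UAS reporters; compound exposure 24 h. Reporter mRNA quantified by RT-PCR, 6-FAM labelling, HpaI digestion and capillary electrophoresis; gain of signal versus DMSO.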

[17] = biological target: Nuclear receptor subfamily 4 group A member 2 (Homo sapiens) (UniProt P43354); test: ATG_NURR1_TRANS: Attagene TRANS-FACTORIAL HepG2 Assay for human Nuclear Receptor Related Protein 1 (NURR1) (AID 2282985); conditions: HepG2 Attagene TRANS reporter, mRNA readout
Nuclear receptor subfamily 4 group A member 2 (Homo sapiens), sequence (P43354 whole entry, looked up, the tested form may be a part): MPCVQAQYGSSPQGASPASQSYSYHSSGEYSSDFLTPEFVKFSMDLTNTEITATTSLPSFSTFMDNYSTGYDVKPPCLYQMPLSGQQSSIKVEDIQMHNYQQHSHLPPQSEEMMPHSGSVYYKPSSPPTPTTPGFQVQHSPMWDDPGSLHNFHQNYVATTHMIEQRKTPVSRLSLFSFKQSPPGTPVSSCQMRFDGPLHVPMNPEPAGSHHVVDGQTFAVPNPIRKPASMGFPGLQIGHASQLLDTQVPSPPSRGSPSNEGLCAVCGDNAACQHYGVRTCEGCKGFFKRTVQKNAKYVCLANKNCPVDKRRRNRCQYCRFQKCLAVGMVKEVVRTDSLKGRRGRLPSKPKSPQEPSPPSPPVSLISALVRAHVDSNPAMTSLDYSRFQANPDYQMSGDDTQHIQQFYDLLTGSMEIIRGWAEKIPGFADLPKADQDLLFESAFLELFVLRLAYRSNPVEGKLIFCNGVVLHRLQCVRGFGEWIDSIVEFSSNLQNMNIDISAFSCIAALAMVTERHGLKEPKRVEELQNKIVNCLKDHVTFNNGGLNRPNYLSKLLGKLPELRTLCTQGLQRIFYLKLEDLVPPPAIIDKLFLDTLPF
In short: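 HepG2 cells transiently transfected with GAL4-UAS reporter units and chimeric NR-Gal4 constructs; chemical exposure 24 h. Reporter mRNA quantified by RT-PCR, fluorescent labelling and capillary electrophoresis; gain of signal fitted relative to DMSO baseline.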

[18] = biological target: Estrogen-related receptor gamma (Homo sapiens) (UniProt P62508); test: ATG_ERRg_TRANS: Attagene TRANS-FACTORIAL HepG2 Assay for human Estrogen-Related Receptor gamma (ERRg) (AID 2282977); conditions: HepG2 Attagene TRANS reporter, ERRg transactivation;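 also: hits increase reporter signal over DMSO so potencies reflect activators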
Estrogen-related receptor gamma (Homo sapiens), sequence (P62508 whole entry, looked up, the tested form may be a part): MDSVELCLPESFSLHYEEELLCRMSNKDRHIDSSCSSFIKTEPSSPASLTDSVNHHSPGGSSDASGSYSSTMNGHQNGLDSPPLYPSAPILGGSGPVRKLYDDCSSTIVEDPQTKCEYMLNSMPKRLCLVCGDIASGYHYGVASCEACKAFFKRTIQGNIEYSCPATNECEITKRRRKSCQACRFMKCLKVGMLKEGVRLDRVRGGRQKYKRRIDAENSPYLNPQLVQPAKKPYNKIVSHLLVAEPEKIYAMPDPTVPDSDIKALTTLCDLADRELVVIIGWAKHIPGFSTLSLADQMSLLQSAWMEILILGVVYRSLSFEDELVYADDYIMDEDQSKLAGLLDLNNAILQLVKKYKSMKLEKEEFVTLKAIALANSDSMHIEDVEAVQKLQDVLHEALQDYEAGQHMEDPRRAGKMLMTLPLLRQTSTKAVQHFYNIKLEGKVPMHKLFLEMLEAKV
In short: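 Transient HepG2 transfectants, 24 h compound exposure, GAL4-UAS reporter mRNA by RT-PCR/6-FAM labelling/capillary electrophoresis; positive direction vs DMSO.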

[19] = biological target: Hepatocyte nuclear factor 4-alpha (Homo sapiens) (UniProt P41235); test: ATG_HNF4a_TRANS: Attagene TRANS-FACTORIAL HepG2 Assay for human Hepatocyte Nuclear Factor 4 alpha (HNF4a) (AID 2282982); conditions: HepG2 HNF4a transactivation reporter, mRNA readout
In short: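 HepG2 cells transiently transfected with multiplexed GAL4-UAS reporter units responsive to chimeric NR-GAL4 proteins; compound exposure 24 h. Reporter mRNA quantified by RT-PCR, 6-FAM labelling, HpaI digestion and capillary electrophoresis; gain of signal versus DMSO baseline.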

Measured: AC50

CCN(CC)C1CCCCC1
inactive: [1] | [2] | [3] | [4] | [5] | [6] | [7] | [8] | [9] | [10] | [11]

CCOP(=S)(OCC)SCS(=O)(=O)CC
inactive: [1] | [2] | [3] | [4] | [5] | [6] | [7] | [8] | [12] | [13] | [14] | [9] | [15] | [10] | [11]

ClC(Cl)=C(c1ccc(Cl)cc1)c1ccccc1Cl
active: [2] 177 µM | [6] 2.02 µM | [8] 100 µM
inactive: [1] | [3] | [4] | [5] | [12] | [13] | [9] | [15] | [16] | [10] | [17]

CCCN(CCC)c1c([N+](=O)[O-])cc(C(C)C)cc1[N+](=O)[O-]
inactive: [1] | [2] | [3] | [4] | [5] | [6] | [8] | [13] | [17]

CCNc1nc(Cl)nc(NC(C)(C)C)n1
active: [6] 1.54 µM
inactive: [1] | [2] | [3] | [4] | [8] | [12] | [14] | [9] | [15] | [10] | [11]

CCC(C)(C)c1ccc(O)cc1
active: [6] 2.25 µM
inactive: [1] | [2] | [3] | [4] | [7] | [8] | [14] | [18] | [15] | [10] | [17]

CC(=O)CCc1ccc2c(c1)OCO2
inactive: [1] | [2] | [3] | [5] | [8] | [14] | [18] | [15] | [10] | [11] | [17]

c1ccc2c(c1)Nc1ccccc1S2
inactive: [1] | [2] | [3] | [5] | [7] | [8] | [13] | [14] | [18] | [10] | [11]

C=CC(=O)OCC(CC)(COC(=O)C=C)COC(=O)C=C
active: [3] 49.4 µM | [4] 3.37 µM
inactive: [1] | [2] | [6] | [7] | [8] | [12] | [9] | [19] | [10] | [17]

CCCCc1ccccc1
inactive: [1] | [2] | [3] | [4] | [6] | [8] | [13] | [15] | [17]
